Results on six compounds are retold here after PubChem BioAssay (NCATS).

“And” between values parts separate entries of the source, which are not always exact repeats. Equal values may be shown once. Results filed as inconclusive are left out. The source made the active and inactive calls. Unless noted, calls follow the shape of the dose curve; as a rule, active = well fitted curve in the direction sought with a large enough effect; inconclusive = small, poorly fitted or top-dose-only effect, or another doubt; inactive = no such curve, though single readings can be large; an effect the other way counts as inactive or inconclusive.

The test system of assay [1] is Zika virus NS2B-NS3 protease. Briefly: Primary screen GU AMC qHTS for Zika virus inhibitors (AID 1347154).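 Also: 0% = no-inhibitor control and -100% = no-enzyme control; nearly all actives have a fitted effect of over 70% in size.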 In short, it runs like this: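 Unlinked Zika NS2B hydrophilic domain/NS3 protease domain noncovalent complex (25 nM final) in 10 mM Tris-HCl pH 8.0, 0.01% Tween 20, with AMC peptide substrate. Fluorescence (ex 340, em 450 nm) change over 15 min, room temperature; percent inhibition fitted to 4-parameter Hill equation.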
On the technique in general: In qHTS, concentration-response curves come from the screen itself.

Assay [2] can be described thus: Primary qHTS for small molecule stabilizers of the endoplasmic reticulum resident proteome: Secreted ER Calcium Modulated Protein (SERCaMP) assay (AID 1508630). Also: % is scaled to controls: 0 for no effect and ±100 for the full control effect. The procedure, abridged:
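The SH-SY5Y reporter protocol was run at 3 concentrations up to 38.3 uM (primary) or 11 concentrations (follow-up): 16 h compound, 100 nM thapsigargin for 4 h, then extracellular luciferase luminescence.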

The target of assay [3] is Cytochrome P450 3A4 (Homo sapiens) (UniProt P08684). As to the kind of experiment: qHTS Assay for Inhibitors and Substrates of Cytochrome P450 3A4 (AID 884). Also: potency is read from the fitted curve at half-maximal effect; nearly all actives have a fitted effect of over 50% in size. In short, it runs like this:
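Luminescent readout of luciferin produced by CYP3A4 (20 nM) dealkylation of Luciferin-PPXE, 25 uM (its KM). NADPH-driven reaction ran 60 min at RT after 10 min compound preincubation; data scaled to 57 uM ketoconazole as 100% inhibition.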

Assay [4] shares this target. Briefly: qHTS Assay for Activators of Cytochrome P450 3A4 (AID 885). Also: nearly all actives have a fitted effect of over 65% in size. The procedure, abridged:
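Using 20nM recombinant human CYP3A4 in potassium phosphate (200mM), substrate Luciferin-PPXE at 25uM, luminescent luciferin detection followed a 60-min RT NADPH reaction; data scaled to 57 uM ketoconazole.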

Assay [5] is described as follows: Counterscreen qHTS for small molecule stabilizers of the endoplasmic reticulum resident proteome: GLuc-NoTag assay (AID 1508627).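 Also: 0% = thapsigargin alone and -100% = DMSO vehicle control.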 The procedure, abridged:
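Secreted GLuc lacking the SERCaMP modification is measured in SH-SY5Y cells exposed to compound for 19 h and then to thapsigargin (100 nM, 4 h) to deplete ER calcium; hits retested at 11 concentrations, up to 76.6 uM.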

Assay [6] addresses Cytochrome P450 1A2 (Homo sapiens) (UniProt P05177). Briefly: p450-cyp1a2 (AID 410; calls by dose curve;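 also: -100% = full effect of reference inhibitor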). In short, it runs like this: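 Read-out is luminescence from luciferin produced by CYP1A2 demethylation of Luciferin-ME (100uM, at Km). Detection reagent stopped the 60 min NADPH-dependent reaction; signals were normalized to 57 uM furafylline.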
Assay [7] deals with Glucocorticoid receptor (Homo sapiens) (UniProt P04150). As to the kind of experiment: GR-GFP Redistribution (AID 450;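 active = compounds whose dose series gives a full or clear partial fitted curve of increased nuclear translocation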; also: potency is read from the fitted curve at half-maximal effect). The conditions noted are these: U2OS GR-GFP nuclear translocation, laser cytometry, 2 h.
Assay [8] has the same target. Briefly: GR-EFC Redistribution (AID 451; calls by dose curve; also: potency is read from the fitted curve at half-maximal effect). The conditions noted are these: CHO-K1 GR-EFC translocation, beta-gal luminescence, 2 h. In short, it runs like this:
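CHO-K1 cells stably expressing nuclear-localized β-gal enzyme acceptor and GR fused C-terminally to the enzyme donor fragment; ligand-driven nuclear translocation restores β-gal by complementation. Compounds titrated up to 46 uM final, 2 h at 37 °C; luminescence read.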

Assay [9] has as its target Mitogen-activated protein kinase 10 (Mus musculus) (UniProt Q61831). As to the kind of experiment: JNK3 AlphaScreen Assay (AID 530; active = well fitted curve in either direction with a large enough effect, not every such curve was filed as active;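 also: kinase came from lysate of stimulated human HepG2 cells; signal reports phosphorylation of biotinylated GST-cJun 1-79 at Ser73 with 10 µM ATP; % is scaled to controls: 0 for no effect and ±100 for the full control effect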). The procedure, abridged:
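Biotinylated GST-cJun(1-79) served as substrate for JNK3 in HepG2 lysates stimulated with IL-1beta and TNF-alpha. ATP was 10 uM final, pH 7.6. Ser73 phosphorylation was quantified by AlphaScreen (680 nm excitation).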
On the technique in general: Alpha assays give light when donor and acceptor beads are brought close together.

The target of assay [10] is 3',5'-cyclic-AMP phosphodiesterase 4B (Homo sapiens) (UniProt Q07343). Briefly: qHTS Assay for Inhibitors of PDE-IV (AID 607; active = well fitted activation curve with a large enough effect in the main read-out, with a control signal flat, not every such curve was filed as active; also: % of control where 0% means no effect). The procedure, abridged: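 Live HEK293 cells with a modified cyclic nucleotide-gated (CNG) channel report intracellular cAMP via membrane-potential dye fluorescence (ex 535/em 590 nm). Endogenous PDE-IV was targeted. Compounds were tested at up to 22.9 uM final; RO 20-1724 100 uM served as control.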

The target of assay [11] is Cytochrome P450 2C9 (Homo sapiens) (UniProt P11712). Briefly: qHTS Assay for Inhibitors and Substrates of Cytochrome P450 2C9 (AID 883). Also: % is scaled to controls: 0 for no effect and ±100 for the full control effect; nearly all actives have a fitted effect of over 60% in size. In short, it runs like this: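 Human CYP2C9 (10nM) hydroxylated Luciferin-H (100uM, at its KM) to luciferin in 25mM KPO4. Compound was preincubated 10 min at 37C, then NADPH regeneration started a 60 min reaction at 37C. Luminescence was read after detection reagent, normalized to 57uM sulphaphenazole.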

For assay [12], the target named is Ubiquitin carboxyl-terminal hydrolase 1 (Homo sapiens) (UniProt O94782). As to the kind of experiment: Inhibitors of USP1/UAF1: Pilot qHTS (AID 504865).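 Also: rhodamine fluorescence freed from ubiquitin-rhodamine substrate followed over time; top concentration of the series differs between compounds; % is scaled to controls: 0 for no effect and ±100 for the full control effect; nearly all actives have a fitted effect of over 35% in size.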 The procedure, abridged:
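USP1/UAF1 complex at 1 nM preincubated 15 min at room temperature with compound, then Ub-Rho substrate added at 150 nM final. Fluorescence (480/540 nm) read kinetically in 50 mM HEPES pH 7.8, 0.5 mM EDTA, 1 mM TCEP, 0.1 mg/ml BSA, 0.01% Tween-20.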

Assay [13] concerns the target DNA dC->dU-editing enzyme APOBEC-3G (Homo sapiens) (UniProt Q9HC16). As to the kind of experiment: qHTS for inhibitors of Vif-A3G interactions: Validation (AID 588379). Also: 0% is about no effect. The procedure, abridged: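 Yellow fluorescence (Ex 488, Em 500-530) of Vif-coexpressing HeLa A3G-eYFP cells, scanned by Acumen cytometer, reports blocked A3G degradation. Cells plated at 700/well overnight at 37 deg C before compound addition, then a further overnight compound incubation at 37 deg C.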

Assay [14] in a line: AP1 Signaling Pathway (AID 357; active = well fitted curve in either direction with a large enough effect, not every such curve was filed as active; also: % is scaled to controls: 0 for no effect and ±100 for the full control effect). The settings on record: ME-180 AP-1-bla reporter, EGF-induced, beta-lactamase ratio, 5 h. The procedure, abridged: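 Cells are seeded overnight, exposed to compound titrations and an EC50 level of EGF for 5 hours at 37 °C, then loaded with CCF4 dye for 2.5 hours. Beta-lactamase activity under the AP-1 element is read as a blue/green ratio.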

Assay [15] is described as follows: Stat Signaling Pathway (AID 446; active = well fitted curve in either direction with a large enough effect, not every such curve was filed as active;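 also: ME-180 cervical cancer cells given 40 pM IL-6 alongside compound; SIE-controlled beta-lactamase reporter measured as 460/530 nm FRET emission ratio; % is scaled to controls: 0 for no effect and ±100 for the full control effect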). The conditions noted are these: ME-180 (cervical carcinoma) SIE beta-lactamase reporter, IL-6 stimulated, 5 h; at 17.2 µM (top of the series). In short, it runs like this:
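Overnight-plated ME-180 cells bearing a STAT Inducible Element beta-lactamase reporter; 5 h co-exposure to compound and 40 pM IL-6; values normalized to 300 pM IL-6 and 125 nM JAK inhibitor controls.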

The target of assay [16] is Guanine nucleotide-binding protein G(i) subunit alpha-1 (Homo sapiens) (UniProt P63096). As to the kind of experiment: qHTS Assay for Inhibitors of RGS12 GoLoco Motif Activity (Green Fluorophore) (AID 879).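 Also: 0% = labeled peptide with Gαi1 and full inhibition = labeled peptide alone without protein; negative values mean loss of peptide binding seen as reduced polarization.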 In short, it runs like this: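 A drop in FITC polarization marked displacement of the FITC-tagged RGS12 GoLoco peptide (10 nM) from Gαi1 (50 nM). Compounds were incubated 10 min at room temperature in Tris pH 7.5 buffer containing 150 mM NaCl, 0.1 mM GDP and 0.05% NP40; unlabeled peptide titration served as control.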

Assay [17] concerns the target Muscarinic acetylcholine receptor M1 (Rattus norvegicus) (UniProt P08482). Briefly: qHTS Assay for Antagonists of Acetylcholine Muscarinic M1 Receptor: Kinetic Measurement of Intracellular Calcium Response (AID 943). Also: potency is read from the fitted curve at half-maximal effect; nearly all actives have a fitted effect of over 75% in size. The procedure, abridged: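 Quantitative HTS in CHO-M1 (rat receptor) cells: 10 min compound exposure ahead of 100 nM carbachol, Fluo-4 fluorescence followed 4 min, value expressed as peak-to-basal ratio.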

The target is the same in assay [18]. Briefly: qHTS Assay for Antagonists of Acetylcholine Muscarinic M1 Receptor: Measurement of IP-One Response (AID 944). Also: potency is read from the fitted curve at half-maximal effect; nearly all actives have a fitted effect of over 75% in size. The procedure, abridged:
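Antagonism was measured as loss of carbachol-driven (EC80) IP1 accumulation in CHO cells carrying rat M1, using a homogeneous IP-One TR-FRET kit read at 620 and 665 nm.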

Assay [19] deals with Pyruvate kinase (Leishmania mexicana) (UniProt Q27686). As to the kind of experiment: qHTS Validation Assay for Inhibitors of Leishmania Mexicana Pyruvate Kinase (AID 945).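 Also: 0% = DMSO only neutral control wells.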 The procedure, abridged:
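Purified LmPYK (E451W mutant, 0.2 nM) was incubated 1 h at room temperature with 0.5 mM PEP and 0.1 mM ADP in 50 mM imidazole pH 7.2, 50 mM KCl, 7 mM MgCl2; ATP formed was read by PKLight luminescence, normalized to DMSO wells.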

Assay [20] deals with Pyruvate kinase PKM (Homo sapiens) (UniProt P14618). As to the kind of experiment: qHTS Assay for Activators of Human Muscle Pyruvate Kinase (AID 954; active = well fitted curve in the direction sought with a large enough effect, not every such curve was filed as active;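 also: 0% = uninhibited enzyme and -100% = no enzyme or full thiadiazolimine inhibition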). The procedure, abridged:
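Screening used highly purified human pyruvate kinase M2 under submaximal activity, with PEP at its Km and ADP below Km. After an hour at room temperature, ATP was read by luciferase luminescence.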

In assay [21] the target is alpha-glucosidase (Oryza sativa, rice) (UniProt Q653V4). Briefly: Counterscreen for Glucocerebrosidase Inhibitors: qHTS Assay for Rice alpha-Glucosidase at pH 5.0 (AID 997).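 Also: 0% = full activity with enzyme and -100% = basal without enzyme.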 In short, it runs like this:
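Endpoint fluorogenic assay at pH 5.0: compounds (0.7 nM to 77 uM) titrated against 4 nM rice enzyme and 400 uM 4-MU-alpha-glucoside for 20 min at room temperature; NaOH/glycine stop, read ex 365/em 440 nm, Hill-fitted AC50.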

A short description of assay [22]: qHTS Assay for Lipid Storage Modulators (AID 1519; calls by dose curve). The conditions noted are these: Drosophila S3 cells, BODIPY lipid droplet/cell ratio, laser cytometry, cells loaded with oleic acid. In short, it runs like this:
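Cells seeded at 5,000 per well were treated with compounds over a concentration series and loaded with oleic acid (400 uM, as added). Lipid droplet fluorescence (488 nm excitation, 500-530 nm channel) was read by laser-scanning cytometry and normalized to 20 uM Triacsin C.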

Assay [23] is described as follows: Cell Viability qHTS for small molecule stabilizers of the endoplasmic reticulum resident proteome (AID 1508629). The settings on record: cell viability counter-screen, 100 nM thapsigargin for final 4 h.

Glucocorticoid receptor (Homo sapiens), sequence (P04150 whole entry, looked up): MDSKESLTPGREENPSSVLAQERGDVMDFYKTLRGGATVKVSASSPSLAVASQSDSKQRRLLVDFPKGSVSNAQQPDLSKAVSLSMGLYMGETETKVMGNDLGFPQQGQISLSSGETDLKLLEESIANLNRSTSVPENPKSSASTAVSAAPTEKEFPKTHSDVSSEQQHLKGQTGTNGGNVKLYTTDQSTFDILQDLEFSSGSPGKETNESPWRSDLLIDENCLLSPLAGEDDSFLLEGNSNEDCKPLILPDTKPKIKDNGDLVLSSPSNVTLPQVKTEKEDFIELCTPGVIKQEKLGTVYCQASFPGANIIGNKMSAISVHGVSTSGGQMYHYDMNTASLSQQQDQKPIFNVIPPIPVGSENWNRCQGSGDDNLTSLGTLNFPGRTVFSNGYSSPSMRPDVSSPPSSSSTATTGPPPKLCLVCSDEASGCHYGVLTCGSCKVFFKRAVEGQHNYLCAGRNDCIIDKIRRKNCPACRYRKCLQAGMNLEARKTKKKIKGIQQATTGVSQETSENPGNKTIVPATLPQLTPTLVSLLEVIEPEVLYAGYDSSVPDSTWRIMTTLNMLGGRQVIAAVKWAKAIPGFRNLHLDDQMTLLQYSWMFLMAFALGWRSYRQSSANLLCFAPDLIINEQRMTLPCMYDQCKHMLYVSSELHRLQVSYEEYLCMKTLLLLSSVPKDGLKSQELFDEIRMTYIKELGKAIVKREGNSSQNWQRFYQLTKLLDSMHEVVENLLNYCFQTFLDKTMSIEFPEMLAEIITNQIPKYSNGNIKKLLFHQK
DNA dC->dU-editing enzyme APOBEC-3G (Homo sapiens), sequence (Q9HC16 whole entry, looked up): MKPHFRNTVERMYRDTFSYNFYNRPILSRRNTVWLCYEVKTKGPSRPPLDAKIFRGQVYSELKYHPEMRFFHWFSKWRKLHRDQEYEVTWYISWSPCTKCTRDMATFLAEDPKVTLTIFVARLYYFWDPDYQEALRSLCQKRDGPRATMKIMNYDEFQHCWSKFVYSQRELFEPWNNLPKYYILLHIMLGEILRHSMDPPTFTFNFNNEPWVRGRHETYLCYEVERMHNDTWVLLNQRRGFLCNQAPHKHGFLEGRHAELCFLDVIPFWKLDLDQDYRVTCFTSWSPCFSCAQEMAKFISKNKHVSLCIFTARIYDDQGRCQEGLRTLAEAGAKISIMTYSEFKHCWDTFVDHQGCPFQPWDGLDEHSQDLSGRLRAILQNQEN
Muscarinic acetylcholine receptor M1 (Rattus norvegicus), sequence (P08482 whole entry, looked up): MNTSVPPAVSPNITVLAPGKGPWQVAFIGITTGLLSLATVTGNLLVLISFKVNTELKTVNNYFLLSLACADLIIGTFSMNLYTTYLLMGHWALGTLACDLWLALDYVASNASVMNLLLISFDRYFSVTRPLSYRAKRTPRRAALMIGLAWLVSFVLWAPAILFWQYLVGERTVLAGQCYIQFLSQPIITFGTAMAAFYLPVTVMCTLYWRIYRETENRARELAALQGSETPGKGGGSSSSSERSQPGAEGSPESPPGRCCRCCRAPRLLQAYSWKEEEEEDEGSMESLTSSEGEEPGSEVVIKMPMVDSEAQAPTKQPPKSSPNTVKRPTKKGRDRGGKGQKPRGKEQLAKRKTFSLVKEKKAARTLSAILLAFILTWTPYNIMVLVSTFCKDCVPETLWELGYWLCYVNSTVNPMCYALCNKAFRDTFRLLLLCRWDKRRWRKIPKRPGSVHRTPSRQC
Ubiquitin carboxyl-terminal hydrolase 1 (Homo sapiens), sequence (O94782 whole entry, looked up): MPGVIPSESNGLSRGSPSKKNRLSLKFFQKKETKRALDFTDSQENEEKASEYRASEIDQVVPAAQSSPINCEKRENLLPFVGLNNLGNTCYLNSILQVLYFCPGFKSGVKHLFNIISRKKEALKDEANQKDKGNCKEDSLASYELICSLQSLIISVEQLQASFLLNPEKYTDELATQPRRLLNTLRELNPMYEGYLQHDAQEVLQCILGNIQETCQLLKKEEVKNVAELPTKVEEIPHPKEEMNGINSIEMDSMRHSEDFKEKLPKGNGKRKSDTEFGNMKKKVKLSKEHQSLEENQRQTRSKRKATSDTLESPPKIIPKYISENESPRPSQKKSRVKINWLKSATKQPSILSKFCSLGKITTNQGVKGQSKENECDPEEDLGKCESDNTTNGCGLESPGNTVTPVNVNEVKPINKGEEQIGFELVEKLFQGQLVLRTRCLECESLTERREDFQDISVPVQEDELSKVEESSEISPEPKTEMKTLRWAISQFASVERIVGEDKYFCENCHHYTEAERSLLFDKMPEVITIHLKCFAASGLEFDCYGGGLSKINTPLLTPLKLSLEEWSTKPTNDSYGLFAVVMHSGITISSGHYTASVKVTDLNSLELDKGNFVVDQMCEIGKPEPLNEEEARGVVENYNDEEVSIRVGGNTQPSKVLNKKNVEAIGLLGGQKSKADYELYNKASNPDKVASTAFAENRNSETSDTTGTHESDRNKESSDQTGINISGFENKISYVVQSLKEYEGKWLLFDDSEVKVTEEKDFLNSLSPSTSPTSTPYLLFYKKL
Cytochrome P450 3A4 (Homo sapiens), sequence (P08684 whole entry, looked up): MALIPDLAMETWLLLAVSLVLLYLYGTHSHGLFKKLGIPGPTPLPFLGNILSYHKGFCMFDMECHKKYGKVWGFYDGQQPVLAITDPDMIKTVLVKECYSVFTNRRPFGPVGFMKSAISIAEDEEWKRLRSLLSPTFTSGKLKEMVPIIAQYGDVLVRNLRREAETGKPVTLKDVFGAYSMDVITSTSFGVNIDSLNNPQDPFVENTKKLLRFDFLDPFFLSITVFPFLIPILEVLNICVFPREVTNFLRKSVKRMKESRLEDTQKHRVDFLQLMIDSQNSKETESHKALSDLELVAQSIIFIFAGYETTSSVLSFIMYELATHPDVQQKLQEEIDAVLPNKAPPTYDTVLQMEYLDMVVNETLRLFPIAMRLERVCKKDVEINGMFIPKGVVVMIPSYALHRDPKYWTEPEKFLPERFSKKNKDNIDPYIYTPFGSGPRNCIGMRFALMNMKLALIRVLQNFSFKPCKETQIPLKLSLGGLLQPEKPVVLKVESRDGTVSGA
Guanine nucleotide-binding protein G(i) subunit alpha-1 (Homo sapiens), sequence (P63096 whole entry, looked up): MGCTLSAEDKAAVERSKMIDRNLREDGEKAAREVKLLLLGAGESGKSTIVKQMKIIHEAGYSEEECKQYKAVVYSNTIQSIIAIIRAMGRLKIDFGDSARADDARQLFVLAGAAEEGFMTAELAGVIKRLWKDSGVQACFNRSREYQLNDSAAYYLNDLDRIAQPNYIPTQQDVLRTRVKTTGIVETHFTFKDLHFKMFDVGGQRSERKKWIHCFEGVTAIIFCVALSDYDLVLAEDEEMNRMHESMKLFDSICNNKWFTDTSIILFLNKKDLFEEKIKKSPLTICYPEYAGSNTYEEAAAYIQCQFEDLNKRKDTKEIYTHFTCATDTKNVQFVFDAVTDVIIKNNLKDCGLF
Pyruvate kinase (Leishmania mexicana), sequence (Q27686 2-499 E452W): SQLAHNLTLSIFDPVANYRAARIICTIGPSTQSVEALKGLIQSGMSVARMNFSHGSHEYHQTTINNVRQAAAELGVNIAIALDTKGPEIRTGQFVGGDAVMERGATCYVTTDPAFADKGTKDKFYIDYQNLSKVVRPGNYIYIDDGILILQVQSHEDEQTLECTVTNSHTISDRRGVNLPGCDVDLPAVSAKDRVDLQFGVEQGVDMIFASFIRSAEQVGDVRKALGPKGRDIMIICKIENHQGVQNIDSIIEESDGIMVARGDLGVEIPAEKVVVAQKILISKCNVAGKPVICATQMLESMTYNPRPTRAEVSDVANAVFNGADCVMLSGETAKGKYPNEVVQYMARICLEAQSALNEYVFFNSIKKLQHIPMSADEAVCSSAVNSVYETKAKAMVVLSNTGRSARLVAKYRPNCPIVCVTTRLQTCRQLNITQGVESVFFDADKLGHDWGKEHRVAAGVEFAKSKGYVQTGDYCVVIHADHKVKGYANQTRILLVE
Pyruvate kinase PKM (Homo sapiens), sequence (P14618 whole entry, looked up): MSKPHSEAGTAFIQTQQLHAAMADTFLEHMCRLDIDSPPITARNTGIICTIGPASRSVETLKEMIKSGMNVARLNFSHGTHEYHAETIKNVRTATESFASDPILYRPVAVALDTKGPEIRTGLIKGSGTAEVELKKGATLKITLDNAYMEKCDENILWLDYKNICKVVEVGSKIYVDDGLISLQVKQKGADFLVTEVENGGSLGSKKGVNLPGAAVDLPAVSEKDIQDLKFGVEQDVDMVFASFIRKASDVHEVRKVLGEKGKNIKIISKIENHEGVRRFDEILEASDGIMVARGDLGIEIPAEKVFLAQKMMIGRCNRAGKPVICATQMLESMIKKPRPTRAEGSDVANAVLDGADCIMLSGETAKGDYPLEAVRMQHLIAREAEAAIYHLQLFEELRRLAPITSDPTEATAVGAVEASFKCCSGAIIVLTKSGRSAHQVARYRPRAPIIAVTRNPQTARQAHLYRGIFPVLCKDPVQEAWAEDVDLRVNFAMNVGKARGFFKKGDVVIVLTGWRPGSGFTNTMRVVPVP
Cytochrome P450 2C9 (Homo sapiens), sequence (P11712 whole entry, looked up): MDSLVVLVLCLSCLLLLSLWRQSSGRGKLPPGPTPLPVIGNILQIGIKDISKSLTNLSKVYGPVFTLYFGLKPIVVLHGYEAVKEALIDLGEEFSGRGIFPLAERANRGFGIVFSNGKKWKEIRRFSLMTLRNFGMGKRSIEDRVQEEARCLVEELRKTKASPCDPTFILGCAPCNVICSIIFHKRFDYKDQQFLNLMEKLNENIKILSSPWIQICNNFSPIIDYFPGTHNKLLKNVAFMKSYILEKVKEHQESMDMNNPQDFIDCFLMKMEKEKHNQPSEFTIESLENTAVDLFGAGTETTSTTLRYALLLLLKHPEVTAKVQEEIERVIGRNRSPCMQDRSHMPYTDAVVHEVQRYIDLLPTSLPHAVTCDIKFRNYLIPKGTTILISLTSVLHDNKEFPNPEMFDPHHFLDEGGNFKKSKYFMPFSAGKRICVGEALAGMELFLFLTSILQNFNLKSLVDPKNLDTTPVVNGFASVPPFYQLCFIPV

Take `COc1c(O)c2c(=O)cc(OC)c3c4c(OC)cc(=O)c5c(O)c(OC)c(C[C@@H](C)OC(=O)c6ccccc6)c(c(c1C[C@@H](C)OC(=O)Oc1ccc(O)cc1)c23)c54`: the activity change, negative = inhibition in assay [1] is 10.7% [at 4.99 µM] (inactive); in assay [2], 121% [at 3.88 µM] (inactive).

Turning to `CCOC(=O)NC[C@H](Cc1ccc(OCCc2nc(-c3ccccc3)oc2C)cc1)N/C(C)=C\C(=O)c1ccc(C(F)(F)F)cc1`, the Potency in assay [3] was 794 nM (active). Besides, the Potency result in [4], in assay [1] and in [5] was “inactive” throughout.

For `C[C@@H](NCc1cc(Br)cc2[nH]c(=O)c(=O)[nH]c12)P(=O)(O)O`, the Potency entry in assay [6], in assay [9], in assay [10], in assay [11], in assay [12] and in [13] was “inactive” throughout. For the same compound, the Potency result in assay [1] and in [5] was “inactive” each time. The Potency is 264 nM (active) in assay [7] and > 46 µM (inactive) in assay [8].

Turning to `CCCCC[C@H](O)/C=C/C=C\C=C\C=C\[C@@H](O)[C@@H](O)CCCC(=O)O`, the values for the activity change, negative = inhibition in assay [1] and in assay [2] were 15% [at 0.59 µM] (inactive) and 7.52% [at 0.478 µM] (inactive), respectively.

As for `N[C@@H](CCS(=O)O)C(=O)O`, the Potency entry in assay [1], in assay [5] and in [2] was “inactive” throughout.

For `C[C@@H]([C@H](O)c1ccc(O)cc1)N1CCC(Cc2ccccc2)CC1`, the activity change, negative = inhibition in [14] (at 17.2 µM (top of the series)) is -4.89% (inactive); in [14] (at 38 µM (top of the series)), -7.76% (inactive); in [22] (at 25.7 µM (top of the series)), -1.79% (inactive). For the same compound, the activity, negative = inhibition in assay [15] is 8.14% (inactive). In addition, the Potency in [7] is > 46 µM (inactive) and > 20.6 µM (inactive); in assay [8] it was > 46 µM (inactive) and > 20.6 µM (inactive); in assay [17], 12.6 µM (active); in assay [18] it was 7.94 µM (active). The Potency result in assay [9], in assay [19], in assay [12], in [13], in assay [1] and in assay [5] was “inactive” throughout. For the same compound, the compound was classed as inactive in [16], in assay [20] and in assay [21]. Also, the max response is -1.79% in assay [22] (measured here: cell count channel max response), -6.29% in [22] (measured here: lipid channel max response) and -8.82% (inactive) in assay [23].
